Inconclusive results are not listed. Unmarked numbers belong to inactive results. Active and inactive are the calls of the source. Calls follow the shape of the dose curve; as a rule, active = well fitted inhibition curve with a large enough effect; inconclusive = small, poorly fitted or top-dose-only effect; inactive = no such curve, though single readings can be large or run the other way. Peptide text beside a SMILES is read from it.
biological target: Cytochrome P450 3A4 (Homo sapiens) (UniProt P08684); assay: qHTS Assay for Inhibitors and Substrates of Cytochrome P450 3A4 (AID 884); details: recombinant CYP3A4, Luciferin-PPXE luminescence; series mostly up to 57.1 µM; activity change, negative = inhibition: at the top concentration; also: nearly all actives have a fitted effect of over 50% in size
Sequence (P08684 whole entry, looked up): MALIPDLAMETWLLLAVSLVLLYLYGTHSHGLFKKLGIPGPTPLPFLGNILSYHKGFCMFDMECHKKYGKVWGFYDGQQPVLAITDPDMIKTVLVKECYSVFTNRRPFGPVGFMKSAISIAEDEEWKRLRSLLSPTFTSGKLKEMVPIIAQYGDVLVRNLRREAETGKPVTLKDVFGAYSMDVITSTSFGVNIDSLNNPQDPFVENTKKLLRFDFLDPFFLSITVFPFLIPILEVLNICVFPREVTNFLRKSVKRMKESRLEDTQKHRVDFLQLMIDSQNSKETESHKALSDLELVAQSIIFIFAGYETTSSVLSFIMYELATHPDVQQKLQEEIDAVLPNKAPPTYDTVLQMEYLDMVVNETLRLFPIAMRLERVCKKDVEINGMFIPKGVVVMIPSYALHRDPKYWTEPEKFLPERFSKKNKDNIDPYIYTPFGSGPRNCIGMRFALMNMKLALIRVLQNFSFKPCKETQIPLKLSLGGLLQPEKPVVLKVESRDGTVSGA
Description: NIH Molecular Libraries Screening Centers Network [MLSCN]
NIH Chemical Genomics Center [NCGC]
The P450 gene superfamily is involved in the metabolism and clearance of xenobiotics. This assay used human CYP3A4 to measure the dealkylation of luciferin-6' phenylpiperazinylyl (Luciferin-PPXE; […]) to luciferin. The luciferin is then measured by luminescence after the addition of a luciferase detection reagent. Luciferin-PPXE concentration in the assay was equal to its KM for CYP3A4. Inhibitors and some substrates limit the production of luciferin, and decrease measured luminescence.
NCGC Assay Protocol Summary:
Two uL of enzyme and substrate mix (final concentrations: 20nM CYP3A4, 25uM Luciferin-PPXE, 200mM KPO4) were dispensed into a white, solid bottom 1536-well microtiter plate. 23nL of compound was transferred by a pin tool. The plate was incubated at RT for 10 min. Two uL of an NADPH regeneration solution (Promega supplied reagent) was dispensed and the reaction was allowed to continue for 60 min at RT. Then the reaction was stopped by reconstituted luciferin detection buffer. After another 20 min of incubation the plate was read on the ViewLux (Perkin Elmer) at 60 sec exposure and 2x2 binning. This protocol was carried out with Promega-Glo reagents and further information can be found at http://www.promega.com/tbs/tb325/tb325.pdf. Data were normalized to the to AC100 inhibition (57 uM ketoconazole).
Keywords: P450, CYP3A4, Luciferase, MLSMR, MLSCN, NIH Roadmap, qHTS, NCGC
% is scaled to controls: 0 for no effect and ±100 for the full control effect; potency is read from the fitted curve at half-maximal effect.

Row | SMILES | activity change, negative = inhibition | Potency
1 | CN(C)CC/C=C1/c2ccccc2COc2ccccc21 | -6.87% | –
2 | O=C(/C=C/C(=O)Oc1ccccc1C(=O)O)Oc1ccccc1C(=O)O | -5.59% | –
3 | COC(=O)CC1C(C)(C)C(OC(C)=O)[C@@]2(O)C=C3C4CC(=O)OC(c5ccoc5)[C@]4(C)CCC3[C@@]1(C)C2=O (stereo not given in full) | – | 7.94 µM (active)
4 | O=c1c2ccccc2oc2cc(O)c(C3COCC(CO)C(O)C(O)C3O)c(O)c12 (stereo not given) | -22.4% | –
5 | C[C@@H](C(=O)O)c1ccc(N2Cc3ccccc3C2=O)cc1 | -24.5% [at 25.6 µM] | –
6 | c1ccc2c(c1)CN1CCCC1=N2 | 5.58% | –
7 | NC(C(=O)O)[C@@H]1CC(Cl)=NO1 (stereo not given in full) | -72% | –
8 | CC(=O)OC1CC2C(C)(C)C(O)CC[C@@]2(C)C2CC[C@@]3(C)C(c4ccoc4)OC(=O)C4O[C@@]43[C@]12C (stereo not given in full) | – | 2.51 µM (active)
9 | Cc1cc(=O)oc2cc(O[C@@H]3O[C@H](C(=O)O)[C@@H](O)[C@H](O)[C@H]3O)ccc12 | -7.35% | –
10 | COC(=O)[C@]1(C)CCC[C@]2(C)c3ccc(C(C)C)cc3C(=O)CC12 (stereo not given in full) | – | 25.1 µM (active)
11 | NCCCCC(N)C(=O)NC(Cc1ccc(O)cc1)C(=O)NC(CCCCN)C(=O)O (stereo not drawn) (H-Lys-Tyr-Lys-OH; configuration not given here) | 3.57% | –
12 | O=C1OC(CO)C(O)C(O)C1O (stereo not given) | -6.08% | –
13 | C[C@@H]1OC(OC2C(OC3CC[C@@]4(C)C5CC=C6C7CC(C)(C)CC[C@@]7(C(=O)O)CCC6(C)C5(C)CCC4[C@]3(C)CO)OCC(O)C2O)C(O)C(O)C1O (stereo not given in full) | -3.24% | –
14 | CC(C)[C@H]1CC[C@@H](C)C[C@H]1O | -6.9% | –
15 | CC1(C)OC2C(CO)OC(n3cnc4c(=O)[nH]cnc43)C2O1 (stereo not given) | 7.57% | –
16 | CCOC(=O)C(CCc1ccccc1)NC(C)C(=O)N1CCCC1C(=O)O (stereo not given) | -4.55% | –
17 | O=c1[nH]c(=O)n([C@@H]2O[C@H](CO)[C@@H](O)[C@H]2O)cc1Br | -3.8% | –
18 | COc1ccc(-c2coc3cc(O)ccc3c2=O)c(O)c1O | -25% | –
19 | COc1ccc2c(c1)O[C@@H]1c3ccc(OC)cc3OCC21 (stereo not given in full) | -25.7% | –
20 | CC(=O)Oc1c(C)cccc1C(=O)O | -3.65% | –

Row | SMILES | activity change, negative = inhibition | Potency
21 | CCC(C)C(=O)OC1CCC=C2C=CC(C)C(CCC3CC(O)CC(=O)O3)[C@@H]21 (stereo not given in full) | – | 20 µM (active)
22 | CC(=O)OCC1OC(n2cnc3c(=O)[nH]cnc32)C(OC(C)=O)C1OC(C)=O (stereo not given) | -5.23% | –
23 | COC1=CC(C)C2CC3OC(=O)CC4C(C)=C(OC)C(=O)C([C@]2(C)C1=O)[C@]34C (stereo not given in full) | -6.51% | –
24 | CSc1ncnc2c1ncn2C1OC(CO)C(O)C1O (stereo not given) | -7.55% | –
25 | CC(=O)O[C@@]1(C(C)=O)CCC2C3C=C(C)C4=CC(=O)CCC4(C)C3CCC21C (stereo not given in full) | 25.4% | –
26 | C=C(C)C1CC[C@]2(CO)CC[C@@]3(C)[C@H](CCC4[C@@]5(C)CCC(O)C(C)(C)C5CC[C@@]43C)C12 (stereo not given in full) | -19.1% | –
27 | COc1cc(O)c(C(C)=O)c(OC)c1 | – | 25.1 µM (active)
28 | CC(C)c1c(O)c(-c2cc3c(c(C(C)C)c2O)CCC2C(C)(C)CCC[C@@]32C)cc2c1CCC1C(C)(C)CCC[C@@]21C (stereo not given in full) | -12.7% | –
29 | CC(C)CCCC(C)C1CCC2C3CC(=O)[C@H]4CC(O)CC[C@]4(C)C3CC[C@@]12C (stereo not given in full) | -7.1% | –
30 | CC(=O)O[C@]1(C)CC[C@]23CC1C(C)(C)C2CC[C@@H]3C (stereo not given in full) | -21.4% | –
31 | COc1ccc(C2CC(=O)c3c(O)cc(O)cc3O2)cc1O (stereo not given) | – | 15.8 µM (active)
32 | CCC(/C=C/C(C)C1CCC2C3CCC4=CC(=O)CC[C@@]4(C)C3CC[C@@]12C)C(C)C (stereo not given in full) | -1.57% | –
33 | COc1cc(O)c(C(=O)O)c(O)c1 | -11.2% | –
34 | O=c1[nH]c(Cl)nc2c1ncn2C1OC(CO)C(O)C1O (stereo not given) | -6.29% | –
35 | [N-]=[N+]=Nc1nc2c(N)ncnc2n1C1OC(CO)C(O)C1O (stereo not given) | -9.42% | –
36 | Nc1nc(Cl)c2ncn(C3OC(CO)C(O)C3O)c2n1 (stereo not given) | -12.4% | –
37 | OCC1OC([S-])[C@H](O)C(O)C1O.[Au+] (stereo not given in full) | -23.2% | –
38 | COc1ccc(-c2oc3ccccc3c(=O)c2O)cc1OC | – | 20 µM (active)
39 | C[C@]12CCC(=O)C=C1CCC1C2C(=O)C[C@]2(C)C1CC[C@]2(O)C(=O)CO (stereo not given in full) | -25.9% | –
40 | CC(C)CCCC(C)C1CCC2C3C(=O)C=C4CC(O)CC[C@@]4(C)C3CC[C@@]12C (stereo not given in full) | 11.6% | –

Source: PubChem BioAssay (NCATS)
